From the supplement of paper PMC11060735 come the findings set out here.

Where “and” joins values, the source holds several entries; their conditions need not be identical. Equal values may be shown once. Where a name gives a salt, the structure may show the parent alone. Out of some 1,800 compounds screened, about 50 (3%) showed activity. Many of the other results were omitted from the sample, so actives are more common in it than they were. Values without a mark were called inactive.

The test system of the assay is mouse p16Ink4a+/- lung fibroblasts (INKBRITE, bleomycin-injured). Description: percentage of GFP+ (p16Ink4a+) fibroblasts among all cells in well; higher = less depletion of p16Ink4a+ cells, active = 20 or less. Conditions: 1 µM; 3 days.
With `C[C@H](N[C@@H](CCc1ccccc1)C(=O)O)C(=O)N1CCC[C@H]1C(=O)O` [Enalaprilat], the “percentage of GFP+” value was 36.7%. `CC(C)[C@H](C(=O)Nc1ccc(C(=O)NO)cc1)c1ccccc1`: the “percentage of GFP+” value is 9.62% (active). The value for `Cn1c(=O)c2nc[nH]c2n(C)c1=O` [Aminophylline, Theophylline] was 44.7%; that for `Cn1cnc2c(F)c(Nc3ccc(Br)cc3F)c(C(=O)NOCCO)cc21` was 44.7%. The value for `O=C(O)c1cc(N=Nc2ccc(O)c(C(=O)O)c2)ccc1O` [Olsalazine] was 43.3%; that for `CC(C)c1ccccc1Cc1cc(C(=O)Nc2ccc(S(=O)(=O)c3ccccc3C(C)(C)C)cc2)c(O)c(O)c1O` was 16.4% (active).

On to `C=CC/N=C1\C(=O)C=C2NC(=O)/C(C)=C/C=C\[C@H](OC)[C@@H](OC(N)=O)/C(C)=C/[C@H](C)[C@@H](O)[C@@H](OC)C[C@H](C)CC1=C2O` [Tanespimycin], for which the “percentage of GFP+” value was 11.8% (active). As for `COC(=O)[C@]12CCC(C)(C)C[C@@H]1[C@@H]1C(=O)C=C3[C@]4(C)C=C(C#N)C(=O)C(C)(C)[C@@H]4CC[C@@]3(C)[C@]1(C)CC2` [Bardoxolone Methyl], the figure is 5.23% (active); as for `CO[C@H]1/C=C\C=C(/C)C(=O)NC2=CC(=O)/C(=N\CCN(C)C)C(=C2O)C[C@@H](C)C[C@H](OC)[C@H](O)[C@@H](C)/C=C(\C)[C@@H]1OC(N)=O` [Alvespimycin], 12.4% (active); as for `COc1ccc(-c2cc(=O)c3c(O)cc(O)cc3o2)cc1O` [Diosmetin], 42.4%.

As to `Cc1c(-c2ccc(O)cc2)n(Cc2ccc(OCCN3CCCCCC3)cc2)c2ccc(O)cc12` [Bazedoxifene], the “percentage of GFP+” value is 47.1%. As for `CCN1/C(=C/C(C)=O)Sc2ccc(OC)cc21`, the figure is 50.3%.

Take `O=C(Nc1cc(C(F)(F)F)cc(C(F)(F)F)c1)c1cc(Cl)ccc1O`: the “percentage of GFP+” value is 42.4%. As to `O=C(O)C[C@H](O)C[C@H](O)/C=C/c1c(C2CC2)nc2ccccc2c1-c1ccc(F)cc1` [Pitavastatin Calcium], the “percentage of GFP+” value is 22.1%.

Consider `CN(C)CCOC(c1ccccc1)c1ccccc1` [Diphenhydramine], for which the “percentage of GFP+” value is 47.9%.

On to `CC(C)(C)c1ccc(C(=O)CCCN2CCC(OC(c3ccccc3)c3ccccc3)CC2)cc1` [Ebastine], for which the “percentage of GFP+” value is 56.5%. As to `O=C(O)c1ccc2c(c1)nc(Nc1cccc(Cl)c1)c1ccncc12` [Silmitasertib], the “percentage of GFP+” value was 43.8%. As for `OCCn1cc(-c2cnc3nnn(Cc4ccc5ncccc5c4)c3n2)cn1`, the figure is 41.7%.

Turning to `Nc1cccc2c1CN(C1CCC(=O)NC1=O)C2=O` (stereo unspecified) [Lenalidomide], the “percentage of GFP+” value was 46%.

As for `O=C(/C=C\n1cnc(-c2cc(C(F)(F)F)cc(C(F)(F)F)c2)n1)N1CC(F)(F)C1`, the “percentage of GFP+” value is 24.1%. The value for `C[C@@H](Oc1cc(-n2cnc3ccc(CN4CCN(C)CC4)cc32)sc1C(N)=O)c1ccccc1C(F)(F)F` was 27.8%; that for `CCc1cnn2c(NCc3ccc[n+]([O-])c3)cc(N3CCCC[C@H]3CCO)nc12` [Dinaciclib] was 13% (active); that for `COc1cc(OC)c(/C=C/S(=O)(=O)Cc2ccc(OC)c(NCC(=O)O)c2)c(OC)c1` [Rigosertib] was 27.9%. On to `CC(=O)C1=C(O)C=C2Oc3c(C(C)=O)c(O)c(C)c(O)c3[C@]2(C)C1=O` [(+)-Usniacin], for which the “percentage of GFP+” value is 45.5%. As to `Cc1ccc(C(=O)Nc2ccc(CN3CCN(C)CC3)c(C(F)(F)F)c2)cc1C#Cc1cnc2cccnn12` [Ponatinib], the “percentage of GFP+” value was 31.2%. As for `CC(=O)Nc1ccc(C(=O)Nc2ccccc2N)cc1` [Tacedinaline], the figure is 34.9%; as for `O=C(O)c1cc(-c2ccccc2)nc2ccccc12` [Cinchophen], 46.7%; as for `Cc1cccc(C)c1OCC(C)N` (stereo unspecified) [Mexiletine], 46%. Turning to `COc1ccc2cc(-c3[nH]c(-c4ccc(S(C)=O)cc4)nc3-c3ccncc3)ccc2c1` (stereo unspecified) [Tie2 kinase inhibitor], the “percentage of GFP+” value was 43.3%.

Take `N#CC[C@H](C1CCCC1)n1cc(-c2ncnc3[nH]ccc23)cn1` [Ruxolitinib]: the “percentage of GFP+” value is 44.6%.

Regarding `COc1ccc2[nH]c(S(=O)Cc3ncc(C)c(OC)c3C)nc2c1` (stereo unspecified) [Esomeprazole; Omeprazole], the “percentage of GFP+” value was 43.4% and 32.8%. As to `CC/C(=C(\c1ccccc1)c1ccc(OCCN(C)C)cc1)c1ccccc1` [Tamoxifen], the “percentage of GFP+” value is 34.9%.

Turning to `N=C(N)NC(=O)c1nc(Cl)c(N)nc1N` [Amiloride], the “percentage of GFP+” value was 33.1%. The value for `CCOC(=O)[C@H](CCc1ccccc1)N[C@H]1CS[C@H](c2cccs2)CN(CC(=O)O)C1=O` [Temocapril] was 45.2%; that for `N#C/C(=C\c1ccc(O)c(O)c1)C(=O)NCc1ccccc1` [Tyrphostin Ag 490] was 42.9%.

Consider `Cn1cc(C2=C(c3cn(CCCSC(=N)N)c4ccccc34)C(=O)NC2=O)c2ccccc21`, for which the “percentage of GFP+” value is 58.4%. For the molecule `Cc1nn(-c2ccccc2)c(C)c1/C=N/N1CCN(Cc2ccccc2)CC1`, the “percentage of GFP+” value is 48.6%.

Turning to `CC(C)c1cc(-c2nnc(O)n2-c2ccc3c(ccn3C)c2)c(O)cc1O` [Ganetespib], the “percentage of GFP+” value was 4.48% (active). Take `O=C(/C=C/c1cccc(S(=O)(=O)Nc2ccccc2)c1)NO` [Belinostat]: the “percentage of GFP+” value was 15.9% (active).

Regarding `CNC(=O)c1cc(Oc2ccc(NC(=O)Nc3cc(C(C)(C)C)nn3-c3ccc4ncccc4c3)c(F)c2)ccn1` [Rebastinib], the “percentage of GFP+” value was 39.9%.

As for `Clc1cccc(Cl)c1NC1=NCCN1` [Clonidine], the “percentage of GFP+” value was 51.5%.

As to `CNC(=O)c1c(F)cccc1Nc1nc(Nc2cc3c(cc2OC)CCN3C(=O)CN(C)C)nc2[nH]ccc12`, the “percentage of GFP+” value is 50.1%. Take `CC(C)C[C@H](NC(=O)[C@H](Cc1ccccc1)NC(=O)c1cnccn1)B(O)O` [Bortezomib]: the “percentage of GFP+” value was 5.29% (active). For the molecule `COc1cc(-c2ncn(/C=C\C(=O)OC(C)C)n2)cc(C(F)(F)F)c1`, the “percentage of GFP+” value was 14.1% (active).

In the case of `CCOC(=O)N1CCC(=C2c3ccc(Cl)cc3CCc3cccnc32)CC1` [Loratadine], the “percentage of GFP+” value was 54.5%. In the case of `CCN(CC)CCCC(C)Nc1c2ccc(Cl)cc2nc2ccc(OC)cc12` (stereo unspecified) [Quinacrine], the “percentage of GFP+” value is 46.6%. The value for `C[C@H](Cn1cnc2c(N)ncnc21)OCP(=O)(O)O` [Tenofovir] was 36.4%. The value for `NC(Cc1c[nH]c2ccc(O)cc12)C(=O)O` (stereo unspecified) [5-hydroxytryptophan (5-HTP)] was 41.1%; that for `COc1cc([C@@H]2c3cc4c(cc3[C@@H](O[C@@H]3O[C@@H]5CO[C@@H](c6cccs6)O[C@H]5[C@H](O)[C@H]3O)[C@H]3COC(=O)[C@H]23)OCO4)cc(OC)c1O` [Teniposide] was 21.1%; that for `Cc1ccc(C(=O)Nc2ccc(CN3CCN(C)CC3)c(C(F)(F)F)c2)cc1C#Cc1cnc2[nH]ncc2c1` [Olverembatinib] was 17.2% (active). As for `COc1ccc(NS(=O)(=O)c2sc3ccc(Cl)cc3c2C)cc1N1CCNCC1`, the figure is 59.1%. As to `CC(=O)O[C@H]1C[C@@H]2CC[C@@H]3[C@H](CC[C@@]4(C)[C@H]3C[C@H]([N+]3(C)CCCCC3)[C@@H]4OC(C)=O)[C@@]2(C)C[C@@H]1N1CCCCC1` [Vecuronium], the “percentage of GFP+” value is 47%.

`CC(C)C[C@H](NC(=O)[C@H](CCc1ccccc1)NC(=O)CN1CCOCC1)C(=O)N[C@@H](Cc1ccccc1)C(=O)N[C@@H](CC(C)C)C(=O)[C@@]1(C)CO1` [Carfilzomib]: the “percentage of GFP+” value is 4.67% (active). In the case of `CCCCN(Cc1ccc(C(=O)NO)cc1)C(=O)Nc1ccccc1` [Nexturastat A], the “percentage of GFP+” value was 47.5%. As for `CC(C)c1cc(C(=O)N2Cc3ccc(CN4CCN(C)CC4)cc3C2)c(O)cc1O` [Onalespib], the figure is 9.46% (active). With `CC(C)Cc1ccc(C(C)C(=O)O)cc1` (racemic), the “percentage of GFP+” value is 48.8%. `O=c1c(-c2ccc(O)cc2)coc2cc(O)cc(O)c12` [Genistein]: the “percentage of GFP+” value is 47.5%. As for `COc1ccc(-c2ccc3ncc4c(c3c2)n(-c2ccc(N3CCNCC3)c(C(F)(F)F)c2)c(=O)n4C)cn1`, the figure is 10.6% (active); as for `O=C(O)COCCN1CCN(C(c2ccccc2)c2ccc(Cl)cc2)CC1` (stereo unspecified) [Cetirizine], 46.1%; as for `COc1ccc(CNc2nc(N3CCC[C@H]3CO)ncc2C(=O)NCc2ncccn2)cc1Cl` [Avanafil], 46.5%. The value for `Oc1ccc(/C=C/c2cc(O)cc(O)c2)cc1` [Resveratrol] was 42.8%; that for `CN(C)CCN(Cc1ccccc1)c1ccccn1` [Tripelennamine] was 45.6%; that for `Nc1nccc(Oc2ccc(NC(=O)c3cncc(-c4ccc(F)cc4)c3O)cc2F)c1Cl` was 49.5%. Turning to `CC(C)c1nc(N(C)S(C)(=O)=O)nc(-c2ccc(F)cc2)c1/C=C/[C@@H](O)C[C@@H](O)CC(=O)O` [Rosuvastatin, Rosuvastatin Calcium], the “percentage of GFP+” value is 41.7%. The value for `Nc1nc(Cl)nc2c1ncn2[C@@H]1O[C@H](CO)[C@@H](O)[C@@H]1F` [Clofarabine] was 35.5%; that for `NC(=O)c1noc([C@H](CCCC2CCCCC2)CC(=O)NO)n1` was 47%. With `CC(C)(C)c1cc(/C=C(\C#N)C(N)=S)cc(C(C)(C)C)c1O` [Tyrphostin], the “percentage of GFP+” value is 50.3%.

`CC#C[C@]1(O)CC[C@H]2[C@@H]3CCC4=CC(=O)CCC4=C3[C@@H](c3ccc(N(C)C)cc3)C[C@@]21C` [Mifepristone]: the “percentage of GFP+” value was 46.9%.

On to `CC1(C)CC(=O)c2c(C(F)(F)F)nn(-c3ccc(C(N)=O)c(N[C@H]4CC[C@H](OC(=O)CN)CC4)c3)c2C1`, for which the “percentage of GFP+” value is 6.23% (active). In the case of `CCCCCCCCCCCCCCCC(=O)OC1C(SC)OC(C(NC(=O)C2CC(CCC)CN2C)C(C)Cl)C(O)C1O` (stereo unspecified) [Clindamycin palmitate HCl], the “percentage of GFP+” value is 45.8%. The value for `Cc1cccc(CC(=O)N2CCc3c2ccc(-c2cn(C)c4ncnc(N)c24)c3F)n1` was 45%.
